Reference: the supplement of paper PMC10849652
Of roughly 7,900 targets only a part is listed; those with a hit were picked by preference. About 0.6% of all pairs of compound and target were hits.

What was measured:
Experiment in all cases: log2 fold change, soluble protein after heating vs DMSO (PISA); higher = thermal stabilisation; K562 cells, 10 uM, 30 min; active = over 0.2 and 3.5 SD of the protein, either way, in both replicates (recomputed)
erlotinib = compound: C#Cc1cccc(Nc2ncnc3cc(OCCOC)c(OCCOC)cc23)c1 [erlotinib]
Summary of the method: (§1)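 Soluble protein was defined as the supernatant after 21,000xg for 90 min. It came from K562 cells at 2×10^6 cells/mL given 10 μM compound for 30 min, heated in aliquots for 3 min across 48°C-58°C, pooled, and extracted in PBS with 0.5% NP-40 at 4°C, and was quantified by TMTpro 16plex LC-MS/MS with equalised channel sums. Thermal stability against control samples, from duplicates, is reported as log2 fold change.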

[1] = compound: C/C(=N\NC(=O)C1=CC(=CC=C1)S(=O)(=O)N2CCOCC2)/C3=C(C=CC(=C3)Cl)O
Summary of the method: as §1

[2] = compound: C1=CC(=C(C=C1Cl)C2=NC3=NC=CN=C3C(=N2)NC4=CC=NC=C4)F
Summary of the method: as §1

[3] = compound: C1=CC(=CC=C1C2=NC3=C(N2)C=C(C=C3)C(=O)N)OC4=CC=C(C=C4)Cl
Summary of the method: as §1

[4] = compound: C1=CC2=C(C=CC(=C2)/C=C\3/C(=O)NC(=NCC4=CC=CS4)S3)N=C1
Summary of the method: as §1

[5] = compound: C1=CC2=NC=CN=C2C=C1/C=C/3\C(=O)NC(=O)S3
Summary of the method: as §1

[6] = compound: C1=CC=C(C=C1)C2=NC(=C(N2)C3=CC=NC=C3)C4=CC(=C(C=C4)Cl)O
Summary of the method: as §1

[7] = compound: C1=CC=C2C(=C1)C3=NNC4=CC=CC(=C43)C2=O
Summary of the method: as §1

[8] = compound: C1CCN(C1)C(=O)NC2=CC=CC(=C2)NC3=NC=C(C(=N3)NCCC4=CN=CN4)Br
Summary of the method: as §1

[9] = compound: C1CN(CCC1(CC2=CC=C(C=C2)Cl)N)C3=NC=NC4=C3C=CN4
Summary of the method: as §1

Measured: log2 fold change

SMPD4 isoform 4 (UniProt Q9NXE4)
inactive: erlotinib 0.073 | [1] 0.064 | [2] -0.034 | [3] 0.005 | [4] 0.098 | [5] 0.158 | [6] -0.021 | [7] -0.076 | [8] 0.023 | [9] -0.011

SLC30A10 (UniProt Q6XR72)
inactive: erlotinib 0.033 | [1] 0.068 | [2] -0.06 | [3] 0.001 | [4] 0.077 | [5] 0.008 | [6] 0.025 | [7] -0.003 | [8] -0.054 | [9] 0.115

TAOK1 (UniProt Q7L7X3)
inactive: erlotinib 0.006 | [1] 0.045 | [2] -0.027 | [3] 0.09 | [4] -0.033 | [5] 0.009 | [6] -0.009 | [7] -0.007 | [8] -0.005 | [9] -0.01

SYK (UniProt P43405)
inactive: erlotinib 0.06 | [1] 0.144 | [2] -0.019 | [3] 0.038 | [4] 0.031 | [5] -0.095 | [6] 0.131 | [8] -0.042 | [9] 0.074

SLK isoform 2 (UniProt Q9H2G2)
inactive: erlotinib -0.023 | [1] 0.083 | [2] -0.098 | [3] -0.001 | [4] 0.043 | [5] 0.075 | [6] -0.135 | [7] -0.047 | [8] -0.028 | [9] -0.057

STK11IP (UniProt Q8N1F8)
inactive: erlotinib 0.025 | [1] 0.152 | [2] -0.079 | [3] -0.243 | [4] 0.094 | [5] 0.006 | [7] -0.062 | [8] 0.042 | [9] -0.01

TBC1D15 isoform 3 (UniProt Q8TC07)
Sequence of UniProt Q8TC07 (Q8TC07 whole entry, looked up): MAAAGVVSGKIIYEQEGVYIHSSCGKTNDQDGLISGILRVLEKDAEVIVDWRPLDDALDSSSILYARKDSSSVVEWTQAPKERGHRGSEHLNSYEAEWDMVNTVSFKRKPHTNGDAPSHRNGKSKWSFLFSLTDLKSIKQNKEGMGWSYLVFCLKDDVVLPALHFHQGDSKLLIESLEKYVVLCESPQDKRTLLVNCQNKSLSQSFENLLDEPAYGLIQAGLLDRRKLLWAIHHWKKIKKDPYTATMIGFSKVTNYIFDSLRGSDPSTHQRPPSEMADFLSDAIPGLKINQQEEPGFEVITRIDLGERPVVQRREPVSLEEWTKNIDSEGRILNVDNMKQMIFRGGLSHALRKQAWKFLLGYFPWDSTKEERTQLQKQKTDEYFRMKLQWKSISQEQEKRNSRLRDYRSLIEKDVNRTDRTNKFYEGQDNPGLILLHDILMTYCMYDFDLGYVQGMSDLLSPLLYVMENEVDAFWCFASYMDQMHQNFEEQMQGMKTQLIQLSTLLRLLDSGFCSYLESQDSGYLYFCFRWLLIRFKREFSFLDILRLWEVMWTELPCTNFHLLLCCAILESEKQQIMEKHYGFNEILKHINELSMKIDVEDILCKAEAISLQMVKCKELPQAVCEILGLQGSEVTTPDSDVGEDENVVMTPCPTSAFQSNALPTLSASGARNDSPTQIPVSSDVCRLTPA
inactive: erlotinib -0.007 | [1] 0.075 | [2] 0.024 | [3] -0.029 | [4] 0.059 | [5] 0.067 | [6] 0.029 | [7] -0.035 | [8] 0.016 | [9] -0.048

SUN2 (UniProt Q9UH99)
inactive: erlotinib -0.067 | [1] 0.023 | [2] -0.031 | [3] -0.004 | [4] -0.012 | [5] 0.02 | [6] 0.005 | [7] -0.087 | [8] -0.038 | [9] -0.017

TATDN2 (UniProt Q93075)
Sequence of UniProt Q93075 (Q93075 whole entry, looked up): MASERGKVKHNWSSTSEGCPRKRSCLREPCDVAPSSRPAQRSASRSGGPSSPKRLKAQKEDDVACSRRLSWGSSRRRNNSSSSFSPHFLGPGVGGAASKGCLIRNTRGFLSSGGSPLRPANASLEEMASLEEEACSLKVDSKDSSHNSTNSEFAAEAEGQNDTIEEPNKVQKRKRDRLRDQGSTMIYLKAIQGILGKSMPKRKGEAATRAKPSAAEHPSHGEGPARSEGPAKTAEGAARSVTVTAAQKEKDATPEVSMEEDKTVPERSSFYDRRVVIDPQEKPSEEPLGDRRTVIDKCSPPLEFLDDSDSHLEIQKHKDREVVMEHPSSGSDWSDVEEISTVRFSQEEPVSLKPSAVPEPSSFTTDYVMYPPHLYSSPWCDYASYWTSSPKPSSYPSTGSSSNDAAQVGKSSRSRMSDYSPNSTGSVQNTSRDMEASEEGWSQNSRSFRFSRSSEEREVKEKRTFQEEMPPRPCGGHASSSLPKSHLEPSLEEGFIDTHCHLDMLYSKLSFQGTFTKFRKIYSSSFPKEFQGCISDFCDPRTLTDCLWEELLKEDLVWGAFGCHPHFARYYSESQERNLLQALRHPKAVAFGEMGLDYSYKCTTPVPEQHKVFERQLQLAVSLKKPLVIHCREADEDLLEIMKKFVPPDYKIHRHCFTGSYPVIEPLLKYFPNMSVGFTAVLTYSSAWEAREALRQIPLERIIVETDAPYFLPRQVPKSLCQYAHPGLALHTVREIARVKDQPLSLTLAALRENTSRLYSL
inactive: erlotinib 0.071 | [1] -0.062 | [2] -0.016 | [3] -0.013 | [4] 0.043 | [5] -0.052 | [7] 0.003 | [8] -0.121 | [9] 0.06

SP1 (UniProt P08047)
Sequence of UniProt P08047 (P08047 whole entry, looked up): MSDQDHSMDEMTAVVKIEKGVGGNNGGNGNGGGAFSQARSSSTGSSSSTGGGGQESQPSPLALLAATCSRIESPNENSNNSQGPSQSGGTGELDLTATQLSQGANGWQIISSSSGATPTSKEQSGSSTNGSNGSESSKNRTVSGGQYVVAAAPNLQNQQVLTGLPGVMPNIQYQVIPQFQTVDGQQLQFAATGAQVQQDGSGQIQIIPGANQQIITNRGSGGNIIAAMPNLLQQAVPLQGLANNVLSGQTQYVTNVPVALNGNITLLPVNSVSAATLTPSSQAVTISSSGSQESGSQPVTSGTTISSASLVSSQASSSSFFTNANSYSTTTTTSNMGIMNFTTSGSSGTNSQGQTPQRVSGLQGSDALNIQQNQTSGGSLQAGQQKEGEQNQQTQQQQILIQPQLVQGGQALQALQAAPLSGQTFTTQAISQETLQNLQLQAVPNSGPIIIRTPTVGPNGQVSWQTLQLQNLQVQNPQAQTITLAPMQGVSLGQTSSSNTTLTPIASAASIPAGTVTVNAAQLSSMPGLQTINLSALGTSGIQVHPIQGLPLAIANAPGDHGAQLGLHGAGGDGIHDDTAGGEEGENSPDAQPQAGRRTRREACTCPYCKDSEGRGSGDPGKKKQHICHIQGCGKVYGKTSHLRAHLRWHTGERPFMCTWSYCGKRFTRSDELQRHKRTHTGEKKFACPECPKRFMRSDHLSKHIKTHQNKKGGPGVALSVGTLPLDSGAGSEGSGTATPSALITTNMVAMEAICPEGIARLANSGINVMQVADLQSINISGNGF
inactive: erlotinib -0.055 | [1] -0.03 | [2] -0.046 | [3] 0.043 | [4] 0.006 | [5] 0.01 | [6] 0.001 | [7] -0.031 | [8] 0.047 | [9] -0.019

TIAL1 isoform 2 (UniProt Q01085)
inactive: erlotinib 0.013 | [1] -0.004 | [2] 0.002 | [3] 0 | [4] 0.02 | [5] 0.008 | [6] -0.026 | [7] 0.018 | [8] 0.032 | [9] -0.004

SLC6A6 (UniProt P31641)
inactive: erlotinib 0.001 | [1] 0.013 | [2] 0.123 | [3] -0.005 | [4] 0.003 | [5] 0.055 | [6] 0.007 | [7] -0.054 | [8] 0.087 | [9] 0.083

SPPL2B (UniProt Q8TCT7)
inactive: erlotinib 0.021 | [1] -0.112 | [2] -0.039 | [3] 0.044 | [4] 0.081 | [5] 0.048 | [6] 0.003 | [7] -0.072 | [8] -0.041 | [9] 0.038

SRSF11 (UniProt Q05519)
Sequence of UniProt Q05519 (Q05519 whole entry, looked up): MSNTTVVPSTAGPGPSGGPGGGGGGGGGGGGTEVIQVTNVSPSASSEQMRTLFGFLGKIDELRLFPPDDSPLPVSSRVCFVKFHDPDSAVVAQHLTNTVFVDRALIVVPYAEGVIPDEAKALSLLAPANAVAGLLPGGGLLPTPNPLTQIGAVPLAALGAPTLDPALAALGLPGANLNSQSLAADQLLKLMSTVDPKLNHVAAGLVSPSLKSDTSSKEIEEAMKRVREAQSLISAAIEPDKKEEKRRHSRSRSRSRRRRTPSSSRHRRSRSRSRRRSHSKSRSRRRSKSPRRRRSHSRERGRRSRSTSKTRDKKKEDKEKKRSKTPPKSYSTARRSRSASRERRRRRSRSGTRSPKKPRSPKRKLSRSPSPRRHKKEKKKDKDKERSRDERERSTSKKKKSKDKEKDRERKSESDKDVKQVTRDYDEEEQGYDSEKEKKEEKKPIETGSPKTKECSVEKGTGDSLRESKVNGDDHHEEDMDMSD
inactive: erlotinib 0.05 | [1] 0.191 | [2] 0.06 | [3] 0.054 | [4] -0.049 | [5] -0.003 | [6] -0.026 | [7] -0.003 | [8] -0.129 | [9] -0.196

TIMM21 (UniProt Q9BVV7)
Sequence of UniProt Q9BVV7 (Q9BVV7 whole entry, looked up): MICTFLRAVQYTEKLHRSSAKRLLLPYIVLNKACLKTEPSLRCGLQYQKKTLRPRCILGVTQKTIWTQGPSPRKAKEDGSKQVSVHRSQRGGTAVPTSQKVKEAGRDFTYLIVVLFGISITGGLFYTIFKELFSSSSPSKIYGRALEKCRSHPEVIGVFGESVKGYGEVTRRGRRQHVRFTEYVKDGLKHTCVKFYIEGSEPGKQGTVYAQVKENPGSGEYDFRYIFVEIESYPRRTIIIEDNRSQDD
inactive: erlotinib 0.026 | [1] 0.068 | [2] 0.004 | [3] -0.008 | [4] 0.035 | [5] -0.001 | [6] -0.001 | [7] 0.081 | [8] -0.002 | [9] 0.021

SUPT5H (UniProt O00267)
inactive: erlotinib 0.05 | [1] 0.084 | [2] 0.065 | [3] 0.011 | [4] 0.017 | [5] 0.021 | [6] 0.02 | [7] 0.006 | [8] -0.017 | [9] 0.011

STK38 (UniProt Q15208)
inactive: erlotinib 0.039 | [1] 0.138 | [2] 0.029 | [3] -0.021 | [4] 0.014 | [5] 0.079 | [6] 0.057 | [7] 0.049 | [8] -0.025 | [9] -0.05

STX17 (UniProt P56962)
inactive: erlotinib 0.206 | [1] 0.003 | [2] 0.124 | [3] 0.015 | [4] 0.041 | [5] 0.016 | [6] -0.01 | [7] 0.059 | [8] -0.004 | [9] 0.027

SSB (UniProt P05455)
inactive: erlotinib -0.05 | [1] 0.045 | [2] 0.013 | [3] 0.028 | [4] -0.043 | [5] -0.014 | [6] -0.056 | [7] -0.169 | [8] -0.151 | [9] -0.03

SSRP1 (UniProt Q08945)
Sequence of UniProt Q08945 (Q08945 whole entry, looked up): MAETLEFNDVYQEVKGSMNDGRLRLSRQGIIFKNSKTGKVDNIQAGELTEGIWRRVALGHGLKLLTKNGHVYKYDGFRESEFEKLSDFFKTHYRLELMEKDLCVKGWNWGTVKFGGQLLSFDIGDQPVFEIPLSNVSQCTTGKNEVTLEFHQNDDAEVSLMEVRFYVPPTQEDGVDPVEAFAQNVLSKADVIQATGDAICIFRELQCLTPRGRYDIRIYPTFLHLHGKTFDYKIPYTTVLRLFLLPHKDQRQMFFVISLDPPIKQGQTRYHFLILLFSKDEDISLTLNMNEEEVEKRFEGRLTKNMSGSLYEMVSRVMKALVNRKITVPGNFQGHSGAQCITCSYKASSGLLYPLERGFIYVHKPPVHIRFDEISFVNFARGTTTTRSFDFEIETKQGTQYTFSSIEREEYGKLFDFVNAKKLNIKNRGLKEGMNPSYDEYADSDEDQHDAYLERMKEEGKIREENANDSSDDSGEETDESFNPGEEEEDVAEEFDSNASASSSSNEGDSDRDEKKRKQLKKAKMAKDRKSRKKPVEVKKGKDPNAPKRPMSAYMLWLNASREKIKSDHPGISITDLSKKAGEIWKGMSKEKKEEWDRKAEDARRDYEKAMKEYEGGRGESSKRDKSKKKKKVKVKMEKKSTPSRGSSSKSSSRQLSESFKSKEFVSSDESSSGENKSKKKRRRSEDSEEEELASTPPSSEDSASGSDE
inactive: erlotinib -0.018 | [1] 0.143 | [2] 0.005 | [3] 0.014 | [4] 0.029 | [5] 0.022 | [6] -0.016 | [7] -0.029 | [8] -0.052 | [9] 0.009

TECR (UniProt Q9NZ01)
inactive: erlotinib -0.02 | [1] 0.042 | [2] 0.036 | [3] -0.059 | [4] 0.018 | [5] 0.024 | [6] 0.067 | [7] -0.059 | [8] 0.072 | [9] 0.045

TIMM10 (UniProt P62072)
inactive: erlotinib -0.109 | [1] -0.021 | [2] 0.137 | [3] -0.011 | [4] 0.044 | [5] 0.051 | [6] 0.072 | [7] 0.029 | [8] -0.014 | [9] -0.016

SRPRA (UniProt P08240)
inactive: erlotinib -0.01 | [1] 0.061 | [2] 0.073 | [3] 0.007 | [4] 0.054 | [5] -0.048 | [6] 0.063 | [7] 0.003 | [8] 0.001 | [9] 0.006

SURF1 (UniProt Q15526)
Sequence of UniProt Q15526 (Q15526 whole entry, looked up): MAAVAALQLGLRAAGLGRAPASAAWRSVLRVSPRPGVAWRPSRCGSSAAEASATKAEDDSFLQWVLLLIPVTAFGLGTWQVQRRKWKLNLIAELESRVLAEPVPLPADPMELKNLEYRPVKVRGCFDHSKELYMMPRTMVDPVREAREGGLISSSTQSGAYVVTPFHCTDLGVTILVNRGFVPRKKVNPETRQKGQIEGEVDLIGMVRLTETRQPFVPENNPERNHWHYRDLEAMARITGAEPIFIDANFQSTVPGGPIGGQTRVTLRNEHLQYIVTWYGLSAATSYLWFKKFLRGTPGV
inactive: erlotinib 0.021 | [1] -0.036 | [2] 0.051 | [3] -0.026 | [4] -0.045 | [5] 0.055 | [6] 0.056 | [7] 0.017 | [8] -0.141 | [9] 0

SLC38A2 (UniProt Q96QD8)
Sequence of UniProt Q96QD8 (Q96QD8 whole entry, looked up): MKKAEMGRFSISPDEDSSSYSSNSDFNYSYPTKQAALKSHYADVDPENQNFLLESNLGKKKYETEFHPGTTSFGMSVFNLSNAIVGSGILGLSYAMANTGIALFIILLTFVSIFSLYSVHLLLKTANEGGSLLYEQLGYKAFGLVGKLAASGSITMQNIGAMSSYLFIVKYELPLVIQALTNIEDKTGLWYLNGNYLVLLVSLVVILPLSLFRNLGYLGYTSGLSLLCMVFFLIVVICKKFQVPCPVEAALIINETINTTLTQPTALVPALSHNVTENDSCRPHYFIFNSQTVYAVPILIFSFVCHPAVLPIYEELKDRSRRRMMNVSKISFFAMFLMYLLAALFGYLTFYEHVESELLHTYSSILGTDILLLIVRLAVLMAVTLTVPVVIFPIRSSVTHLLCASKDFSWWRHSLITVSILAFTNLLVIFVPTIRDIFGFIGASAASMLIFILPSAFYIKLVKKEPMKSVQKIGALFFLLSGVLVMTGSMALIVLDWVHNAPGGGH
inactive: erlotinib -0.093 | [1] 0.075 | [2] 0.01 | [3] 0.003 | [4] -0.039 | [5] 0.093 | [6] 0.055 | [7] 0 | [8] -0.009 | [9] 0.048

TIMM10B (UniProt Q9Y5J6)
Sequence of UniProt Q9Y5J6 (Q9Y5J6 whole entry, looked up): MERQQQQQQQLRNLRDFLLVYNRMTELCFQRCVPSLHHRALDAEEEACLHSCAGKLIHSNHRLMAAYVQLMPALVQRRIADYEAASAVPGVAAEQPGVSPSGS
inactive: erlotinib 0.299 | [1] 0.135 | [2] 0.191 | [3] -0.189 | [4] 0.216 | [5] 0.048 | [6] 0.042 | [7] 0.543 | [8] -0.143 | [9] -0.051

SPG21 (UniProt Q9NZD8)
Sequence of UniProt Q9NZD8 (Q9NZD8 whole entry, looked up): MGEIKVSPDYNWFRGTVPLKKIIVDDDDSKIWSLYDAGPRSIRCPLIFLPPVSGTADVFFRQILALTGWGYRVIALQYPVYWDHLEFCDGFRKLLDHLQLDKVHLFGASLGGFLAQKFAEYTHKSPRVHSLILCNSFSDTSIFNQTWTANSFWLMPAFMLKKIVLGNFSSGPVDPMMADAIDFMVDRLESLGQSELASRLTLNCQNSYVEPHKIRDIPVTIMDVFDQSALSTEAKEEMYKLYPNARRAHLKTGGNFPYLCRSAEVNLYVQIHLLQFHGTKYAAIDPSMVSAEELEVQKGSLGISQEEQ
inactive: erlotinib 0.014 | [1] 0.075 | [2] -0.08 | [3] 0.021 | [4] -0.045 | [5] 0.054 | [6] 0.103 | [7] 0.083 | [8] -0.032 | [9] 0.012
